Data: PubChem BioAssay AID1159580 (chemical genetic matrix, 2015)
About 2,000 (36%) of roughly 5,500 compounds were called active. Inconclusive results (about 18%) are left out. No stated cut-off is given here; in the data, active means normalized growth mostly below about 0.91 (no sharp cut-off); inconclusive means no clear call, values can overlap the other calls; inactive means mostly above about 0.92. This is one part of the list.

Experiment: chemical genetic growth profiling, strain panel (AID 1159580);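 further: tested at 20 µM; growth read once vehicle control cultures reached saturation at 30 °C; 1 = growth at the plate median or of vehicle wells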
Conditions: S. cerevisiae deletion strains, growth OD

Measured: normalized growth

Cc1cc(Cl)ccc1NNC(=O)c1snnc1C
active: locus YHR030C, strain SLT2, stronger effect = lower value 0.815 | locus YLR113W, strain HOG1, stronger effect = lower value 0.84
inactive: locus YAR019C, strain CDC15, stronger effect = lower value 0.971 | locus YBL105C, strain PKC1, stronger effect = lower value 0.949 | locus YBR135W, strain CKS1, stronger effect = lower value 0.967 | locus YBR136W, strain MEC1, stronger effect = lower value 0.949 | locus YBR160W, strain CDC28, stronger effect = lower value 0.959 | locus YDL017W, strain CDC7, stronger effect = lower value 0.951 | locus YDL028C, strain MPS1, stronger effect = lower value 0.969 | locus YDL101C, strain DUN1, stronger effect = lower value 0.968 | locus YDL108W, strain KIN28, stronger effect = lower value 0.955 | locus YDL132W, strain cdc53, stronger effect = lower value 0.978 | locus YDL214C, strain PRR2, stronger effect = lower value 0.907 | locus YDR052C, strain DBF4, stronger effect = lower value 0.957 | locus YDR054C, strain cdc34, stronger effect = lower value 0.974 | locus YDR226W, strain ADK1, stronger effect = lower value 0.977 | locus YDR477W, strain SNF1, stronger effect = lower value 0.907 | locus YER123W, strain YCK3, stronger effect = lower value 0.816 | locus YER133W, strain GLC7, stronger effect = lower value 0.909 | locus YFL009W, strain cdc4, stronger effect = lower value 0.979 | locus YFL029C, strain CAK1, stronger effect = lower value 0.957 | locus YFR003C, strain YPI1, stronger effect = lower value 0.957 | locus YFR019W, strain FAB1, stronger effect = lower value 0.885 | locus YFR028C, strain CDC14, stronger effect = lower value 0.958 | locus YGR040W, strain KSS1, stronger effect = lower value 0.881 | locus YGR052W, strain FMP48, stronger effect = lower value 0.965 | locus YGR092W, strain DBF2, stronger effect = lower value 0.824 | locus YHR079C, strain IRE1, stronger effect = lower value 0.919 | locus YHR082C, strain KSP1, stronger effect = lower value 0.979 | locus YHR205W, strain SCH9, stronger effect = lower value 0.919 | locus YIL147C, strain SLN1, stronger effect = lower value 0.966 | locus YJL095W, strain BCK1, stronger effect = lower value 0.888 | locus YJL128C, strain PBS2, stronger effect = lower value 0.943 | locus YJL157C, strain FAR1, stronger effect = lower value 0.881 | locus YJR016C, strain ILV3, stronger effect = lower value 0.977 | locus YJR066W, strain TOR1 (second series), stronger effect = lower value 0.841 | locus YJR066W, strain TOR1, stronger effect = lower value 0.972 | locus YKL048C, strain ELM1, stronger effect = lower value 0.935 | locus YKL067W, strain YNK1, stronger effect = lower value 0.919 | locus YKL101W, strain HSL1, stronger effect = lower value 0.914 | locus YKL193C, strain SDS22, stronger effect = lower value 0.96 | locus YKL203C, strain TOR2, stronger effect = lower value 0.962 | locus YLR133W, strain CKI1, stronger effect = lower value 0.891 | locus YLR403W, strain SFP1, stronger effect = lower value 0.887 | locus YML070W, strain DAK1, stronger effect = lower value 0.865 | locus YMR001C, strain CDC5, stronger effect = lower value 0.951 | locus YMR205C, strain PFK2 (second series), stronger effect = lower value 0.922 | locus YMR277W, strain FCP1, stronger effect = lower value 0.958 | locus YNL006W, strain LST8, stronger effect = lower value 0.974 | locus YNL020C, strain ARK1, stronger effect = lower value 0.894 | locus YNL161W, strain CBK1, stronger effect = lower value 0.956 | locus YNL183C, strain NPR1, stronger effect = lower value 0.942 | locus YNL207W, strain RIO2, stronger effect = lower value 0.96 | locus YNL222W, strain SSU72, stronger effect = lower value 0.956 | locus YNL307C, strain MCK1 (second series), stronger effect = lower value 0.794 | locus YOL078W, strain AVO1, stronger effect = lower value 0.954 | locus YOL136C, strain PFK27, stronger effect = lower value 0.885 | locus YOR061W, strain CKA2, stronger effect = lower value 0.866 | locus YOR119C, strain RIO1, stronger effect = lower value 0.96 | locus YOR231W, strain MKK1, stronger effect = lower value 0.878 | locus YOR329C, strain SCD5, stronger effect = lower value 0.963 | locus YPL031C, strain PHO85, stronger effect = lower value 0.911 | locus YPL153C, strain RAD53, stronger effect = lower value 0.881 | locus YPL204W, strain HRR25, stronger effect = lower value 0.874 | locus YPL209C, strain IPL1, stronger effect = lower value 0.943 | locus YPL256C, strain CLN2, stronger effect = lower value 0.881 | locus YPR025C, strain CCL1, stronger effect = lower value 0.955 | locus YPR106W, strain ISR1, stronger effect = lower value 0.976 | locus YPR111W, strain DBF20, stronger effect = lower value 0.979 | strain NNK1, stronger effect = lower value 0.955 | strain TSCII, stronger effect = lower value 0.962
